Source: PubChem
ELG1 DNA repair – qHTS screen for small molecules that inhibit ELG1-dependent DNA repair in human embryonic kidney (HEK293T) cells expressing luciferase-tagged ELG1 | HEK293T ELG1-luciferase reporter, luminescence, 16 h; DNA damage induced by 5-fluorouridine | Potency, µM (series often up to 46.1 µM), without a hit: top-dose activity change, negative = inhibition, hits mostly inhibitors | hit rate 2.3% among 330,000; also: nearly all actives have a fitted effect of over 55% in size
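Quantitative HTS, concentration-response format. 2,000 cells/well co-treated with 5-fluorouridine and compound, 16 hr in 5% CO2 at 37 °C; ONE-Glo luminescence read after 30 min.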
RORg inh – qHTS for inhibitors of ROR gamma transcriptional activity; Nuclear receptor ROR-gamma (Mus musculus), P51450; Drosophila S2 Gal4-RORgamma UAS-luciferase reporter, 20 h; Potency, µM (series often up to 53.6 µM), for inactives: top-dose activity change, negative = inhibition, usual class: inhibitors; hit rate 5.4% among 310,000; also: nearly all actives have a fitted effect of over 60% in size
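Using a luciferase readout, inhibitors were identified by reduced reporter activity in Drosophila cells coexpressing a copper-inducible Gal4–ROR gamma fusion and UAS-driven Photinus luciferase, incubated 20 hr after 700 uM copper sulfate.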
VP16 counter – VP16 counterscreen qHTS for inhibitors of ROR gamma transcriptional activity; Drosophila S2 Gal4-VP16 UAS-luciferase, luminescence, 20 h; Potency, µM (titrated, usually from 53.6 µM), inactives show top-dose activity, negative = inhibition, most hits filed as inhibitors; hit rate 3.5% among 310,000;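 also: Gal4-VP16 expression switched on by copper sulfate through the metallothionein promoter; nearly all actives have a fitted effect of over 50% in size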
DT40 TDP1 no CPT – qHTS for Inhibitors of human tyrosyl-DNA phosphodiesterase 1 (TDP1): qHTS in cells in absence of CPT; Potency, µM (titrated, usually from 46.2 µM), inactives show at the highest dose activity change, negative = growth inhibition, usual class: inhibitors; hit rate 15% among 420,000; DT40 Tdp1-/- hTDP1 cells, no CPT, ATP luminescence, 48 h; also: nearly all actives have a fitted effect of over 55% in size
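Camptothecin absent (DMSO only). Human TDP1-complemented DT40 knockout cells, 400 cells/well, 37 °C for minimum 48 hr; ATP measured via CellTiter-Glo, 30 min dark incubation, luminescence.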
ALOX12 inh – Primary qHTS assay for inhibitors of human arachidonate 12S-lipoxygenase (ALOX12): Round 2 | Polyunsaturated fatty acid lipoxygenase ALOX12 (Homo sapiens), P18054 | purified 12hLO, xylenol orange hydroperoxide absorbance | Potency, µM (highest dose often 108 µM), inactives show at the top dose activity change, negative = inhibition, most hits filed as inhibitors | hit rate 1.1% among 580,000 | AID 1671190, 2021
Target sequence (P18054 whole entry, looked up): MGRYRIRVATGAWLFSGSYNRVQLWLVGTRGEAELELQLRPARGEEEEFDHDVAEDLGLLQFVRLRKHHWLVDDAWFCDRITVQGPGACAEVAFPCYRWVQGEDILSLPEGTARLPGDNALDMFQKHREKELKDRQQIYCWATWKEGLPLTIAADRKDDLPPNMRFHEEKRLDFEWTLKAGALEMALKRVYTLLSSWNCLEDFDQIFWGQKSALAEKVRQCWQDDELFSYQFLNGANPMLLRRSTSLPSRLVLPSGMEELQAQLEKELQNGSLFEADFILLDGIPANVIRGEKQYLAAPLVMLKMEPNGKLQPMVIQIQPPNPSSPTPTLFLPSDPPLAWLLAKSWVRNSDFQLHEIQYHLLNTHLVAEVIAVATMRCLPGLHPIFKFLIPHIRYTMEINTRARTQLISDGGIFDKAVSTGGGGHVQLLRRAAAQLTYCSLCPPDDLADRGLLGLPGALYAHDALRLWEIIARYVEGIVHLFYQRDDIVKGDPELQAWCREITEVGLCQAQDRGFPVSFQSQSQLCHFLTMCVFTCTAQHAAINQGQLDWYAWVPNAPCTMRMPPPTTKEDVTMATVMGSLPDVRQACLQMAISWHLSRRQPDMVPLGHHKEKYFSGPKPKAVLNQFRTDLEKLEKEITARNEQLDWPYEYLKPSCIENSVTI
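Purified human 12hLO at 150 nM in 25 mM Hepes, 0.01% Triton X-100, pH 7.0, preincubated 15 min at room temperature with compound. Reaction started with 40 uM arachidonic acid, 30 min at room temperature. Hydroperoxide measured by Fe-xylenol orange, 573/405 nm absorbance ratio.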
TDP1 cell CPT – qHTS for Inhibitors of human tyrosyl-DNA phosphodiesterase 1 (TDP1): qHTS in cells in presence of CPT; chicken DT40 Tdp1-/-;hTDP1 cells + 20 nM CPT, ATP luminescence, 48 h; Potency, µM (highest dose often 46.2 µM), for inactives: at the highest dose activity change, negative = growth inhibition, usual class: inhibitors; hit rate 12% among 420,000; AID 686979, 2013; also: nearly all actives have a fitted effect of over 55% in size
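Chicken DT40 Tdp1-/- cells stably complemented with human TDP1 were seeded at 400 cells/well in medium containing 20 nM camptothecin, exposed to pin-transferred compounds, and grown at 37 °C for at least 48 hr. Viability was read as ATP luminescence.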
An asterisk follows results filed as active; ? = inconclusive; . = no result given; [ ] = dose if it differs, or a comment. Most compounds without a hit are left out; they make up all but 15% or so of the library. Calls follow the shape of the dose curve; as a rule, active = well fitted curve in the direction sought with a large enough effect; inconclusive = small, poorly fitted or top-dose-only effect, or another doubt; inactive = no such curve, though single readings can be large; an effect the other way counts as inactive or inconclusive. % is scaled to controls: 0 for no effect and ±100 for the full control effect; potency is read from the fitted curve at half-maximal effect.

SMILES | ELG1 DNA repair | RORg inh | VP16 counter | DT40 TDP1 no CPT | ALOX12 inh | TDP1 cell CPT
CCCCN(CCCNC(=O)c1ccc2nc(N3CCOCC3)sc2c1)Cc1ccccc1 | -27% | ? | 0% | 16µM* | -2% | ?
COc1cccc(-c2csc(N3CCN(C(=S)Nc4cccc(C)c4)CC3)n2)c1 | ? | 7.1µM* | 3.2µM* | ? | -30% | -29%
Cc1noc2nc(-c3ccccc3F)cc(C(=O)NCc3ccccc3F)c12 | . | . | . | . | 5% | .
Cc1cccc(N2CCN(C(=O)c3ccncc3)CC2C)c1 (centres undefined) | ? | 2% | 2% | -24% | 49% | -24%
Cc1sc(NC(=O)Cc2ccc3c(c2)OCO3)nc1-c1ccc2c(c1)CCN2C(=O)c1ccccc1F | ? | ? | 4% | 8.2µM* | -20% | 18µM*
COC(=O)c1ccccc1NC(=O)Oc1ccc(C(C)C)cc1 | -5% | 10% | -1% | -1% | 22% | -21%
CCOc1ccc2[nH]cc(C(=O)NCc3ccccc3)c(=O)c2c1 | ? | ? | -20% | 21µM* | 299% | 16µM*
COc1ccc(N(CC(=O)N2CC=C(c3ccccc3)CC2)S(=O)(=O)c2c(C)noc2C)cc1 | ? | 11% | -4% | 23µM* | 16% | ?
O=C(NC1CCN(c2cc(-c3ccccc3)[nH]n2)CC1)c1ccsc1 | . | . | . | . | 23% | .
CC1CCC(NC(=O)c2ccc3ncsc3c2)CC1 (centres undefined) | . | . | . | . | 10% | .
COCCN1C(=O)CC[C@]2(C(=O)NCc3cccc(OC)c3OC)CCCC[C@@H]12 | . | . | . | . | 15% | .
CCc1nc2ccc(C(=O)N3CCN(c4ccc([N+](=O)[O-])cc4)CC3)cc2nc1CC | ? | 19% | 3% | ? | -10% | 16µM*
Cc1c(CC(=O)NCc2ccc3c(c2)OCO3)c(=O)oc2cc(O)c(Cl)cc12 | . | . | . | . | -11% | .
Cc1ccc(-n2ncc3c(SCc4cccc(C)c4)ncnc32)cc1 | ? | -30% | 16% | -29% | -21% | -24%
COC(=O)C1C(=O)CC(C)(O)C(C(=O)OC)C1c1ccc(F)cc1 (centres undefined) | . | . | . | . | -23% | .
O=C(c1ccncc1)N(CCc1ccccc1)Cc1cccs1 | . | . | . | . | -6% | .
CCN(Cc1ccccc1)c1sc(S(=O)(=O)CC)nc1S(=O)(=O)c1ccc(C)cc1 | . | . | . | . | -25% | .
COC(=O)c1cc(S(=O)(=O)Nc2cccc(-c3ccno3)c2)c[nH]1 | . | . | . | 7.3µM* | 1% | 12µM*
CN(Cc1ccc(-c2ccccc2)cc1)Cc1ccnn1C | . | . | . | . | 102%[176 µM] | .
Cc1cccc(CN2C[C@@H]3C(C(=O)Nc4ccccc4)=NO[C@@H]3C2)c1 | . | . | . | . | -19%[176 µM] | .
Cc1ncc2c(c1CNC(=O)C1CCc3ccccc3C1)CCNC2 (centres undefined) | . | . | . | . | 1% | .
O=C(Cn1cnc2onc(-c3ccc(Cl)cc3)c2c1=O)Nc1ccc(F)cc1 | . | . | . | ? | 45µM* | ?
Cc1cncc2cccc(S(=O)(=O)N3CCCN(C(=O)CN)C[C@@H]3C)c12 | . | . | . | . | 4.3µM* | .
COc1ccc(OC)c(NC(=O)c2sc3ncnc(N4CCN(c5ccccn5)CC4)c3c2C)c1 | 2.6µM* | -23% | -6% | 21µM* | . | ?
Cc1cccc(CSC2=CS(=O)(=O)c3ccccc3N2)c1 | -2% | 28% | -4% | 23µM* | -18% | ?
SMILES | ELG1 DNA repair | RORg inh | VP16 counter | DT40 TDP1 no CPT | ALOX12 inh | TDP1 cell CPT
Cc1ccc(CNC(=O)N2CCC(c3noc(-c4cccnc4)n3)C2)cc1 (centres undefined) | . | . | . | . | 41% | .
Cc1ccc2c(c1)c1c(c(=O)n(-c3ccccc3C)c(=O)n1CC(=O)NCc1ccccc1)n2C | . | . | . | 18µM* | -25% | ?
Nc1nc(SCc2ccccc2)c2[nH]cnc2n1 | ? | 41% | 21% | -7% | 16% | 1%
CN(C)C(=O)COc1ccccc1-c1noc(-c2ccc(S(=O)(=O)NC3CC3)o2)n1 | . | . | . | . | -23% | .
CCOc1ccc(S(=O)(=O)Nc2cnc3ccccc3c2)cc1 | -20% | ? | 6.3µM* | 18µM* | -9% | 18µM*
Cc1ccc(C)c(N2CCN(C(=O)c3ccc4c(c3)c(C)c(C)n4C)CC2)c1 | ? | 17% | -29% | 16µM* | -2% | 23µM*
O=C(CCc1nc2ccccc2c(=O)[nH]1)N1CCN(c2ccccc2Cl)CC1 | ? | . | . | 16µM* | 209% | 21µM*
Cc1ccc(NC(=S)N2CCN(C)CC2)c(C)c1 | 1% | -17% | -10% | -3% | 2% | 6%
CC(CC(=O)Nc1cccc(O)c1)(C(=O)O)c1ccccc1 (centres undefined) | . | . | . | . | 8% | .
O=C(Cc1noc(C(=O)NC2CCCCC2)n1)Nc1cccc2ncccc12 | . | . | . | . | 11% | .
Cc1cc(C)c(CN2CCN(CCCn3ccc(NC(=O)OCc4ccccc4)nc3=O)CC2)c(C)c1 | . | . | . | 18µM* | ? | 18µM*
Cc1cc(C)cc(NC(=O)C(Nc2ccccc2)c2ccccc2)c1 (centres undefined) | ? | 45%[10 µM] | 11% | -27% | -5% | 18µM*
COc1ccc(NC(=O)CSc2nc3n[nH]c(C)c3c(=N)n2-c2ccc(Cl)c(C)c2)cc1OC | -4% | ? | ? | ? | . | -16%
CC(C)N(Cc1nc(-c2ccccc2)no1)C(=O)c1ccc(Br)o1 | ? | 22% | -4% | 16µM* | 4% | -20%
COc1ccc(-c2c(C#Cc3ccsc3)c3cc(-c4ccc(C(N)=O)cc4)ccc3n2C)cc1 | -14% | . | . | ? | -3% | 23µM*
OCC1(Cc2ccccc2)CCN(C2CCN(c3ccccc3F)CC2)CC1 | ? | 12% | -7% | 23µM* | -22% | ?
O=C(O)c1ccc(/C=N/Nc2ccc(F)cc2F)cc1 | ? | 13µM* | ? | 2% | ? | 14%
CN(C(=O)CSc1nc2c(c(=O)[nH]1)CCCC2)c1ccccc1 | . | . | . | -28% | -1% | 9.2µM*
O=C(NCC(c1ccco1)N1CCc2ccccc21)C(=O)Nc1ccccc1F (centres undefined) | -12% | . | . | 18µM* | -17% | ?
CC(NCc1cccc(Oc2nnnn2-c2ccccc2)c1)c1ccccc1 (centres undefined) | . | . | . | . | -23% | .
Cc1ccc(-c2nnc3c4ccccc4c(C)nn23)cc1S(=O)(=O)N1CCN(CCO)CC1 | ? | 3% | -2% | 18µM* | 0% | ?
COc1ccc(Nc2c(CCc3ccccc3)nc3nc(C)cc(C)n23)cc1 | . | . | . | 13µM* | 18% | 18µM*
COc1cc(CNc2nc(C)c(-c3ccn(CC4CCCN(C)C4)n3)s2)ccc1F (centres undefined) | . | . | . | 23µM* | ? | -15%[9.04 µM]
